In paper PMC7862700, “An all-to-all approach to the identification of sequence-specific readers for epigenetic DNA modifications on cytosine”:

Tests used:
Assay in all cases: DAPPL (digital affinity profiling via proximity ligation, sequencing); 10 mM Tris-HCl pH 7.5, 50 mM NaCl, 1 mM DTT, 4% glycerol, room temperature, 30 min; GST-TFs on glutathione beads, 16-mer random dsDNA library, 0.1% formaldehyde crosslink after washing; high values mean tight binding
Conditions in all cases: protein: recombinant; tags: N-terminal GST; dsDNA, one strand shown
ERF = target: T1, ERF (Homo sapiens, UniProt P50548 1-548)
T1 sequence: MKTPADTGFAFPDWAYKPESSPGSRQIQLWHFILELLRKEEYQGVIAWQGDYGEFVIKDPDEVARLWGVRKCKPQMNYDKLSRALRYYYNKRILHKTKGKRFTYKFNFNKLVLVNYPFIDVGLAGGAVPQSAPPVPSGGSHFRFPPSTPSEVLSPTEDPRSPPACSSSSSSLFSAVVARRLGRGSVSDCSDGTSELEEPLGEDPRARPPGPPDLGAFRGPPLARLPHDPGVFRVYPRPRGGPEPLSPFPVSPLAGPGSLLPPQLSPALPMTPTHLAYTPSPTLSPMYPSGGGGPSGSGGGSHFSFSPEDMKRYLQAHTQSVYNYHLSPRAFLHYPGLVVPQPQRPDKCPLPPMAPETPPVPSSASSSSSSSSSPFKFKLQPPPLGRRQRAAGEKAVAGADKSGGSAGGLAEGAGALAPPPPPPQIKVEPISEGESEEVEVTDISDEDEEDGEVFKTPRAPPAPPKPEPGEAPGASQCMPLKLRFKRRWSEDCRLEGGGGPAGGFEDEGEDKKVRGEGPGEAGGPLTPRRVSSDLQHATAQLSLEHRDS
Procedure, shortened: (§1)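 Binding signal is given per hexamer as its read frequency for a factor divided by its frequency in the tag-only sample. GST-fused human transcription factors were expressed in yeast, captured on glutathione beads, barcoded with DNA and pooled with that sample, then incubated with 200 nmole of a 16-mer random double-stranded DNA library in Tris/NaCl/DTT/glycerol buffer for 30 min at room temperature. The pools were then washed, crosslinked, proximity-ligated, amplified by PCR and sequenced on an Illumina NextSeq500.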

SPDEF = target: T2, SPDEF (Homo sapiens, UniProt O95238 1-335)
T2 sequence: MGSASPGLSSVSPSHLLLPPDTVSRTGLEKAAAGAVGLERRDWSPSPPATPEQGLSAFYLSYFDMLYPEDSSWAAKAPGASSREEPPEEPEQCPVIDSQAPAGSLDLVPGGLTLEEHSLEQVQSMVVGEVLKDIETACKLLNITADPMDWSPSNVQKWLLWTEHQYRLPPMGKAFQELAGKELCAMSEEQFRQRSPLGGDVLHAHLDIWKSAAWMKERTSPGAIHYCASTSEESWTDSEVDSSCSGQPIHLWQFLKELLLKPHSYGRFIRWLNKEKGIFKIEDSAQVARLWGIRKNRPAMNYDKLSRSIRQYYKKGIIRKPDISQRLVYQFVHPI
Procedure, shortened: as §1

ETV7 = target: T3, ETV7 (Homo sapiens, UniProt Q9Y603 1-341)
T3 sequence: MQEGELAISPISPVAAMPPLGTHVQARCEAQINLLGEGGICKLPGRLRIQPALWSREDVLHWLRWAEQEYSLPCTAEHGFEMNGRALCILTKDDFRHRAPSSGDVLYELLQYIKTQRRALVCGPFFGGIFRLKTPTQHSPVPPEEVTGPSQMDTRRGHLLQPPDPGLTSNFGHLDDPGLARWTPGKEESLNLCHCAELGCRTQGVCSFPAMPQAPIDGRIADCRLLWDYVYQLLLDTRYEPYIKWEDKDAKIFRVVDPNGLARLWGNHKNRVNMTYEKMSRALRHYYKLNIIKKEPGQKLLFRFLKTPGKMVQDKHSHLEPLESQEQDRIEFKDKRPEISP
Procedure, shortened: as §1

ELF5 = target: T4, ELF5 (Homo sapiens, UniProt Q9UKW6-2 1-255)
T4 sequence: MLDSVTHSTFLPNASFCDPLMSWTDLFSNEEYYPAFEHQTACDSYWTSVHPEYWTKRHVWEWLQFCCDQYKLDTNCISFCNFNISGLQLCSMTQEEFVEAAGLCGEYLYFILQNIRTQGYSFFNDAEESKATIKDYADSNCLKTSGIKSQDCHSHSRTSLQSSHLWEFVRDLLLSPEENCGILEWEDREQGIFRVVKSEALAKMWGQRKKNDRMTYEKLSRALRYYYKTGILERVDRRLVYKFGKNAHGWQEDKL
Procedure, shortened: as §1

ETV3 = target: T5, ETV3 (Homo sapiens, UniProt P41162-2 1-143)
T5 sequence: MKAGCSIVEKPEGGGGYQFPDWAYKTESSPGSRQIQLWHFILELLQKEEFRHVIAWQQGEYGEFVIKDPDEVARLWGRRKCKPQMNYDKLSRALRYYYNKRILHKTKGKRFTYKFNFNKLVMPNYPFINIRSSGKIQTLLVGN
Procedure, shortened: as §1

ETV6 = ETV6 (Homo sapiens, UniProt P41212 1-452)
Procedure, shortened: as §1

ETS2 = target: T6, ETS2 (Homo sapiens, UniProt P15036 1-469)
T6 sequence: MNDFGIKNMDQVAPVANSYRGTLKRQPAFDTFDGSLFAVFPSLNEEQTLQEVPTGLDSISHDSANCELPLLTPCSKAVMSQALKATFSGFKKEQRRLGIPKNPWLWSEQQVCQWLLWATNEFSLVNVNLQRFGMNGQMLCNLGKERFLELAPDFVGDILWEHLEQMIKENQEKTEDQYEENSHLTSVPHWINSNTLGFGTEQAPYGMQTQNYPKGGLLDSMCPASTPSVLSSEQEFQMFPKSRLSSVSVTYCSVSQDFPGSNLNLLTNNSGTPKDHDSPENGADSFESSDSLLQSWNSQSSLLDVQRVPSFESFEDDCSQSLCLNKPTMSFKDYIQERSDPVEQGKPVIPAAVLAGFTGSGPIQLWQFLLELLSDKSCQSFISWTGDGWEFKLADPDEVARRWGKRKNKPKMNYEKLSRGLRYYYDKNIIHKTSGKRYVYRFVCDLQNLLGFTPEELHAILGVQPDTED
Procedure, shortened: as §1

ETV3L = target: T7, ETV3L (Homo sapiens, UniProt Q6ZN32 1-361)
T7 sequence: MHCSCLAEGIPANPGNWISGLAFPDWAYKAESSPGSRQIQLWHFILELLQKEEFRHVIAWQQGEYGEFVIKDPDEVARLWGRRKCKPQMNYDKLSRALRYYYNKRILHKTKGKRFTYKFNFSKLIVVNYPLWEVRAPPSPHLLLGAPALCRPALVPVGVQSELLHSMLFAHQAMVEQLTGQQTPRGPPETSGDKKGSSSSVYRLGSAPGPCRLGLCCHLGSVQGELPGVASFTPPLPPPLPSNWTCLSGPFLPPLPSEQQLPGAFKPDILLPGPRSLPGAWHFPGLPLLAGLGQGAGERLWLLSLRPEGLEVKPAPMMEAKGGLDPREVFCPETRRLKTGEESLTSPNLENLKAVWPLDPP
Procedure, shortened: as §1

Chain of ETV6 (P41212 whole entry): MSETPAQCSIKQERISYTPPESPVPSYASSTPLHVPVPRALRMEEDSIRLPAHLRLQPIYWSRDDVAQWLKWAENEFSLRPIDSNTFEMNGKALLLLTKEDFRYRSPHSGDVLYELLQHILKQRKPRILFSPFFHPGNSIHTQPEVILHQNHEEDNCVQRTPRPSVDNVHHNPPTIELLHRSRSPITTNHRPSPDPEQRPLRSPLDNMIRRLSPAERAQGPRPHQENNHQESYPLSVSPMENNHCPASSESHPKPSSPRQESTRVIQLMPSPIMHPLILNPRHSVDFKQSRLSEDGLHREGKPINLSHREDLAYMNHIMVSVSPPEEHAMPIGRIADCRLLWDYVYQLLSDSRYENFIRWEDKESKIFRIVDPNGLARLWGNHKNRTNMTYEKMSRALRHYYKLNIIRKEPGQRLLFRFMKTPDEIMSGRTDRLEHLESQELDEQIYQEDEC

| Sequence | binding signal (ERF) | binding signal (SPDEF) | binding signal (ETV7) | binding signal (ELF5) | binding signal (ETV3) | binding signal (ETV6) | binding signal (ETS2) | binding signal (ETV3L) |
| --- | --- | --- | --- | --- | --- | --- | --- | --- |
| AACGTA | 1.05 fold enrichment (6-mer frequency, TF over GST control) | 1.01 fold enrichment (6-mer frequency, TF over GST control) | 1.05 fold enrichment (6-mer frequency, TF over GST control) | 1 fold enrichment (6-mer frequency, TF over GST control) | 1.04 fold enrichment (6-mer frequency, TF over GST control) | 1.03 fold enrichment (6-mer frequency, TF over GST control) | – | – |
| AAACGA | 1.17 fold enrichment (6-mer frequency, TF over GST control) | 1.03 fold enrichment (6-mer frequency, TF over GST control) | 1.05 fold enrichment (6-mer frequency, TF over GST control) | 1.09 fold enrichment (6-mer frequency, TF over GST control) | 1.07 fold enrichment (6-mer frequency, TF over GST control) | 1.12 fold enrichment (6-mer frequency, TF over GST control) | 1.15 fold enrichment (6-mer frequency, TF over GST control) | – |
| ATGTAG | 1.14 fold enrichment (6-mer frequency, TF over GST control) | 1.09 fold enrichment (6-mer frequency, TF over GST control) | – | 1.04 fold enrichment (6-mer frequency, TF over GST control) | 1.08 fold enrichment (6-mer frequency, TF over GST control) | 1.02 fold enrichment (6-mer frequency, TF over GST control) | 1.08 fold enrichment (6-mer frequency, TF over GST control) | – |
| GGAATT | 1.08 fold enrichment (6-mer frequency, TF over GST control) | 1.16 fold enrichment (6-mer frequency, TF over GST control) | 1.15 fold enrichment (6-mer frequency, TF over GST control) | 1.28 fold enrichment (6-mer frequency, TF over GST control) | 1.2 fold enrichment (6-mer frequency, TF over GST control) | 1.14 fold enrichment (6-mer frequency, TF over GST control) | 1.21 fold enrichment (6-mer frequency, TF over GST control) | – |
| AAGGTT | 1.01 fold enrichment (6-mer frequency, TF over GST control) | 1.02 fold enrichment (6-mer frequency, TF over GST control) | 1.15 fold enrichment (6-mer frequency, TF over GST control) | 1.1 fold enrichment (6-mer frequency, TF over GST control) | 1.07 fold enrichment (6-mer frequency, TF over GST control) | 1 fold enrichment (6-mer frequency, TF over GST control) | 1.08 fold enrichment (6-mer frequency, TF over GST control) | – |
| CGAAAT | 1.03 fold enrichment (6-mer frequency, TF over GST control) | 1.04 fold enrichment (6-mer frequency, TF over GST control) | 1.11 fold enrichment (6-mer frequency, TF over GST control) | – | 1.03 fold enrichment (6-mer frequency, TF over GST control) | – | – | – |
| AGGTTT | 1.13 fold enrichment (6-mer frequency, TF over GST control) | 1.02 fold enrichment (6-mer frequency, TF over GST control) | 1.08 fold enrichment (6-mer frequency, TF over GST control) | 1.04 fold enrichment (6-mer frequency, TF over GST control) | 1.11 fold enrichment (6-mer frequency, TF over GST control) | 1.03 fold enrichment (6-mer frequency, TF over GST control) | 1.01 fold enrichment (6-mer frequency, TF over GST control) | – |
| CAACAA | 1.05 fold enrichment (6-mer frequency, TF over GST control) | – | 1.02 fold enrichment (6-mer frequency, TF over GST control) | 1.03 fold enrichment (6-mer frequency, TF over GST control) | 1.08 fold enrichment (6-mer frequency, TF over GST control) | 1.01 fold enrichment (6-mer frequency, TF over GST control) | 1.08 fold enrichment (6-mer frequency, TF over GST control) | – |
| CGCCAA | 1.07 fold enrichment (6-mer frequency, TF over GST control) | – | 1.01 fold enrichment (6-mer frequency, TF over GST control) | – | 1.04 fold enrichment (6-mer frequency, TF over GST control) | 1.03 fold enrichment (6-mer frequency, TF over GST control) | 1.04 fold enrichment (6-mer frequency, TF over GST control) | – |
| CGGTAT | 1.02 fold enrichment (6-mer frequency, TF over GST control) | 1.32 fold enrichment (6-mer frequency, TF over GST control) | – | 1.1 fold enrichment (6-mer frequency, TF over GST control) | 1.05 fold enrichment (6-mer frequency, TF over GST control) | 1.06 fold enrichment (6-mer frequency, TF over GST control) | 1.01 fold enrichment (6-mer frequency, TF over GST control) | – |
| GGCTTG | 1.01 fold enrichment (6-mer frequency, TF over GST control) | – | 1.14 fold enrichment (6-mer frequency, TF over GST control) | – | – | – | 1.06 fold enrichment (6-mer frequency, TF over GST control) | – |
| GCCCAT | 1.05 fold enrichment (6-mer frequency, TF over GST control) | – | – | 1.01 fold enrichment (6-mer frequency, TF over GST control) | 1.01 fold enrichment (6-mer frequency, TF over GST control) | – | 1 fold enrichment (6-mer frequency, TF over GST control) | – |
| TTAGGT | 1.19 fold enrichment (6-mer frequency, TF over GST control) | 1.09 fold enrichment (6-mer frequency, TF over GST control) | 1.09 fold enrichment (6-mer frequency, TF over GST control) | 1.02 fold enrichment (6-mer frequency, TF over GST control) | 1.06 fold enrichment (6-mer frequency, TF over GST control) | 1.16 fold enrichment (6-mer frequency, TF over GST control) | 1.13 fold enrichment (6-mer frequency, TF over GST control) | – |
| CTGTAA | 1.2 fold enrichment (6-mer frequency, TF over GST control) | – | – | 1.03 fold enrichment (6-mer frequency, TF over GST control) | 1.12 fold enrichment (6-mer frequency, TF over GST control) | 1.03 fold enrichment (6-mer frequency, TF over GST control) | 1.09 fold enrichment (6-mer frequency, TF over GST control) | – |
| GGTTTA | 1.11 fold enrichment (6-mer frequency, TF over GST control) | 1.1 fold enrichment (6-mer frequency, TF over GST control) | 1.15 fold enrichment (6-mer frequency, TF over GST control) | 1.08 fold enrichment (6-mer frequency, TF over GST control) | 1.1 fold enrichment (6-mer frequency, TF over GST control) | 1.07 fold enrichment (6-mer frequency, TF over GST control) | 1.02 fold enrichment (6-mer frequency, TF over GST control) | – |
| TGGGTT | – | 1.05 fold enrichment (6-mer frequency, TF over GST control) | – | 1.01 fold enrichment (6-mer frequency, TF over GST control) | 1.02 fold enrichment (6-mer frequency, TF over GST control) | 1 fold enrichment (6-mer frequency, TF over GST control) | 1.06 fold enrichment (6-mer frequency, TF over GST control) | 1.17 fold enrichment (6-mer frequency, TF over GST control) |
| AATGGA | – | – | 1.03 fold enrichment (6-mer frequency, TF over GST control) | – | – | 1.12 fold enrichment (6-mer frequency, TF over GST control) | 1.09 fold enrichment (6-mer frequency, TF over GST control) | 1.08 fold enrichment (6-mer frequency, TF over GST control) |
